Test [1] in a line: antimalarial activity against Dd2 strain (AID 2302;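 active = growth inhibition above 50% at the single 2 µM test dose, taken to imply half-maximal potency below 2 µM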;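 also: 0% = DMSO untreated growth and 100% = chloroquine plus artemisinin killed control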). The settings on record: P. falciparum Dd2 in RBCs, LDH growth readout, 72 h; at 2 µM; active compounds read high.
A short description of test [2]: HepG2 cytotoxicity, primary screen, cytotoxicity control for P. falciparum antimalarial project, cell-based, ATP luminescence (AID 2303;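 active = inhibition above 50%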;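 also: 0% = DMSO wells and 100% = digitonin-killed cells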). The settings on record: HepG2 viability, 24-48 h, at 10 µM, active compounds read high.
Test [3] concerns the target L-lactate dehydrogenase (Plasmodium falciparum (isolate CDC / Honduras)) (UniProt Q27743). Briefly: PfLDH activity inhibition – cell lysate, 3D7 strain, counter-screen for P. falciparum growth inhibition project (AID 2304).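 Also: 0% = vehicle and 100% = reference inhibitor.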 Particulars: P. falciparum 3D7 crude extract, LDH APAD/NBT absorbance; at 2 µM; active compounds read high. Background: The purpose of a counterscreen is to sort out artefacts and off-target activity.

Test [4] can be described thus: inhibition of 3D7 malaria parasite growth – strain 3D7 (AID 2306).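 Also: 0% = DMSO wells and 100% = chloroquine plus artemisinin control wells.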 Particulars: P. falciparum 3D7 erythrocytic growth, LDH absorbance, 72 h; at 2 µM; active compounds read high.
Test [5] addresses Calcium-dependent protein kinase 1 (Plasmodium falciparum (isolate 3D7)) (UniProt P62344). Briefly: PfCDPK1 kinase inhibitors, biochemical, TCAMS library (AID 1159585; cut-off not given, nearly all actives have IC50 up to about 0.98 µM;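 also: inhibitors leave more ATP so luminescence rises with inhibition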). Particulars: recombinant PfCDPK1, Kinase-Glo ATP depletion luminescence.
Test [6] concerns the target Plasmodium falciparum protein kinase 6 (PK6, PF3D7_1337100) (UniProt Q8IDW1). Briefly: PfPK6 kinase inhibitors, biochemical, TCAMS library (AID 1159586). The settings on record: recombinant PfPK6, Kinase-Glo ATP depletion luminescence. Background: In Kinase-Glo more light means more ATP remaining.
In test [7] the target is Protein kinase 7 (PK7), Plasmodium falciparum 3D7 (PF3D7_0213400) (UniProt Q7YTF7). Briefly: inhibition of Plasmodium PK7 catalytic activity – biochemical, TCAMS antimalarial set, Kinase-Glo luminescence (AID 1159587). Particulars: recombinant PfPK7, Kinase-Glo ATP depletion luminescence.
Test [8] concerns the target Calcium-dependent protein kinase 4 (Plasmodium falciparum (isolate 3D7)) (UniProt Q8IBS5). Briefly: PfCDPK4 kinase inhibitors, biochemical, TCAMS library (AID 1159588; cut-off not given, nearly all actives have IC50 up to about 0.91 µM). The settings on record: recombinant PfCDPK4, Kinase-Glo ATP depletion luminescence.

SMILES strings stand for the structures. A number with no mark means an inactive call. For some of these results: Potency and affinity values are given separately. The source made the active and inactive calls. Unless noted, no rule for the calls is given here.

Protein kinase 7 (PK7), Plasmodium falciparum 3D7 (PF3D7_0213400), sequence (Q7YTF7 1-343): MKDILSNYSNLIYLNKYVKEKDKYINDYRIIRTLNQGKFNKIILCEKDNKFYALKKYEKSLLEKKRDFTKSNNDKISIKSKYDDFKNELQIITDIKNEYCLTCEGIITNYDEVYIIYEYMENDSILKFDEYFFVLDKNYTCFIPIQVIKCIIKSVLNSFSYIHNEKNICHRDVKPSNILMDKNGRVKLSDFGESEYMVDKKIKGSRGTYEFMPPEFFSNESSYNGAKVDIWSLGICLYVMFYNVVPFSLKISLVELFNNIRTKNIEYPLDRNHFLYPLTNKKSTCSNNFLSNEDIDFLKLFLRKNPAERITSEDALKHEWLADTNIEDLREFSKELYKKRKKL
Calcium-dependent protein kinase 4 (Plasmodium falciparum (isolate 3D7)), sequence (Q8IBS5 whole entry, looked up): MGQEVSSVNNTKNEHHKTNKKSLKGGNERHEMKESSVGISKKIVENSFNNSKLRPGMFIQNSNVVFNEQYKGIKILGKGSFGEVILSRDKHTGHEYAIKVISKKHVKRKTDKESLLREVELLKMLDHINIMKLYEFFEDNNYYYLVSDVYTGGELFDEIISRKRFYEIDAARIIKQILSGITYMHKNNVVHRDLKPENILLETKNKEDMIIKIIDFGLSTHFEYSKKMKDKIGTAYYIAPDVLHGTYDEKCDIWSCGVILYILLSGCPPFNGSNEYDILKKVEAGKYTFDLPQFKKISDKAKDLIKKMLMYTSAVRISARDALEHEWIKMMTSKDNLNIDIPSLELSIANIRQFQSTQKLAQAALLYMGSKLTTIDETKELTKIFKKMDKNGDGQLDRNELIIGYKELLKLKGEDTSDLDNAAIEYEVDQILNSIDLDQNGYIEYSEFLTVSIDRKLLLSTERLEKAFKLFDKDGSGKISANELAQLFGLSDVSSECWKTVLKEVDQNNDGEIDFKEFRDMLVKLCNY
L-lactate dehydrogenase (Plasmodium falciparum (isolate CDC / Honduras)), sequence (Q27743 whole entry, looked up): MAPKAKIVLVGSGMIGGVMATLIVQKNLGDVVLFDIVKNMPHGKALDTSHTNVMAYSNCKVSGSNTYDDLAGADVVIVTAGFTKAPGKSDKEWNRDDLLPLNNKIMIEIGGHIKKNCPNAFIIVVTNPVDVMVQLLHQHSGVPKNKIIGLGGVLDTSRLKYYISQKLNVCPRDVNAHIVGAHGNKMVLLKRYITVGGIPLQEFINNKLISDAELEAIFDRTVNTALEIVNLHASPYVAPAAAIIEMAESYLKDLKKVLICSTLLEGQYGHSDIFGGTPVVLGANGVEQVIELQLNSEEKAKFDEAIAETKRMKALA
Calcium-dependent protein kinase 1 (Plasmodium falciparum (isolate 3D7)), sequence (P62344 whole entry, looked up): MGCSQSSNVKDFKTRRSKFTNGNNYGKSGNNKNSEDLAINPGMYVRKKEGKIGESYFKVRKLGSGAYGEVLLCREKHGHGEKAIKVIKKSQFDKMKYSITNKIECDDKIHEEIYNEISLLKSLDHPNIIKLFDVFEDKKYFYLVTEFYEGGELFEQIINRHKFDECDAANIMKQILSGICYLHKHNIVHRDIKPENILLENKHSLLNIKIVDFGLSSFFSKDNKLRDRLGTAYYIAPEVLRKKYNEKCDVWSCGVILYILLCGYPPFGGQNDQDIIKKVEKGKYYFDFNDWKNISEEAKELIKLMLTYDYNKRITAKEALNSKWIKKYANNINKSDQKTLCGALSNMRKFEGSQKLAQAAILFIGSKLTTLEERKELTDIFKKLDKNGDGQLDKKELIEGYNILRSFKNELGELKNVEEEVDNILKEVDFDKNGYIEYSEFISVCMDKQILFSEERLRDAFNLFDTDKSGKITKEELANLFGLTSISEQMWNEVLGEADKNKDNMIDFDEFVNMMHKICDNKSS
Plasmodium falciparum protein kinase 6 (PK6, PF3D7_1337100), sequence (Q8IDW1 1-305): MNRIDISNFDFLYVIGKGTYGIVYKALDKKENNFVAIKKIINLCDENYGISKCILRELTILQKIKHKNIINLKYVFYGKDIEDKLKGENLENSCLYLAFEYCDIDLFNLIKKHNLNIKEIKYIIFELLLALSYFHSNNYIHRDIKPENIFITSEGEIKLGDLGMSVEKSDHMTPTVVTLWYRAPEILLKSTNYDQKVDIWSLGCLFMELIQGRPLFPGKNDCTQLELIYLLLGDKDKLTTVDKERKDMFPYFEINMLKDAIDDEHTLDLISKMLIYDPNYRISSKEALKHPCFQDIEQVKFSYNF

What is called inhibition is the drop in the measured response relative to a control, in per cent. Regarding `CCC(C)NS(=O)(=O)c1ccc2nc(Nc3ccc(C)cc3)n(C3CCCCC3)c2c1` (stereo not given), the growth inhibition in test [1] and in test [4] was 97% (active) throughout. In addition, the inhibition in test [2] was -9%; in test [3] it was -4%. For the same molecule, the outcome in test [5], in test [6], in test [7] and in test [8] was inactive.

For `COc1cc2nc(NCCc3ccccc3)nc(NCCCc3ccccc3)c2cc1OC`, the growth inhibition in test [1] and in test [4] was 101% (active) in each case. Also, the inhibition in test [2] is 21%; in test [3] it was 2%. In addition, the result in test [5], in test [6], in test [7] and in test [8] was inactive.

`O=C(NCCCCN1CCN(c2ccc3c(c2)CCC3)CC1)c1ccc(NC(=O)c2ccc(Cl)cc2)cc1`: the growth inhibition is 35% in test [1] and 98% (active) in test [4]. Besides, the inhibition was 38% in test [2] and 2% in test [3]. In addition, the result in test [5], in test [6], in test [7] and in test [8] was inactive.

As to `Nc1ccnc2ccc(NC(=O)CCCCCc3ccccc3)cc12`, the growth inhibition in test [1] was 30%; in test [4] it was 96% (active). Also, the results for the inhibition in test [2] and in test [3] were 47% and 3%, respectively. Further, the result in test [5], in test [6], in test [7] and in test [8] was inactive.

`CCN(CC)CCCNc1ncc2c(-c3ccc(NC(=O)Nc4cc(C(F)(F)F)ccc4F)c(F)c3)nn(C)c2n1`: the growth inhibition in test [1] was 68% (active); in test [4], 94% (active). For the same molecule, the inhibition was 100% (active) in test [2] and 3% in test [3]. In addition, the result in test [5], in test [6], in test [7] and in test [8] was inactive.

For the molecule `Cc1ccoc1C(=O)Nc1cccc(-c2cccc(-c3nc4ccccc4[nH]3)c2)c1`, the growth inhibition is 20% in test [1] and 85% (active) in test [4]. For the same molecule, the values for the inhibition in test [2] and in test [3] were 43% and -2%, respectively. In addition, the result in test [5], in test [6], in test [7] and in test [8] was inactive.

Turning to `COc1ccc(CNC(=O)NC2CCN(c3ccnc(Nc4ccc(F)cc4)n3)C2)cc1` (stereo not given), the growth inhibition in test [1] was 78% (active); in test [4], 91% (active). The figures for the inhibition in test [2] and in test [3] were 4% and -2%, respectively. The outcome in test [5], in test [6], in test [7] and in test [8] was inactive.

With `COc1cc(F)c2ncc(Cl)c([C@@H](O)CN3CCC(NCc4ccc5c(n4)NC(=O)CO5)CC3)c2c1`, the growth inhibition in test [1] was 100% (active); in test [4], 101% (active). For the same molecule, the values for the inhibition in test [2] and in test [3] were 12% and 1%, respectively. In addition, the outcome in test [5], in test [6], in test [7] and in test [8] was inactive.

Take `Cn1ncc2c3c(CCN4CCC(NCc5ccc6c(c5)NC(=O)CO6)CC4)c(Cl)cnc3ccc21`: the growth inhibition in test [1] is 92% (active); in test [4], 101% (active). The inhibition in test [2] is 18%; in test [3] it was -2%. Besides, the result in test [5], in test [6], in test [7] and in test [8] was inactive.

In the case of `CCCCOc1cc(OC)c2ccccc2c1CCNCCCCNCCc1c(OCCCC)cc(OC)c2ccccc12`, the growth inhibition in test [1] and in test [4] was 82% (active) each time. In addition, the values for the inhibition in test [2] and in test [3] were 100% (active) and -6%, respectively. Besides, the outcome in test [5], in test [6], in test [7] and in test [8] was inactive.

As for `c1ccc(CCNCc2ccc(-c3cccc(-c4nc5ccccc5[nH]4)c3)cc2)nc1`, the growth inhibition in test [1] is 87% (active); in test [4], 100% (active). The inhibition in test [2] is 36%; in test [3], 7%. The result in test [5], in test [6], in test [7] and in test [8] was inactive.

Take `COc1ccc2nc(-c3ccccc3)cc(NN=Cc3ccc([N+](=O)[O-])cc3)c2c1`: the growth inhibition in test [1] was 100% (active); in test [4], 102% (active). The inhibition is 89% (active) in test [2] and 7% in test [3]. The result in test [5], in test [6], in test [7] and in test [8] was inactive.

In the case of `Cc1cc(-c2ccc(NC(=O)Nc3ccc4nccc(N5CCN(C)CC5)c4c3)cc2C)cc(C)n1`, the growth inhibition in test [1] was 76% (active); in test [4], 100% (active). For the same molecule, the figures for the inhibition in test [2] and in test [3] were -2% and 4%, respectively. The outcome in test [5], in test [6], in test [7] and in test [8] was inactive.

For the molecule `CC(C)NCc1ccc(-c2ccc(NS(=O)(=O)c3cccc4cccnc34)cc2)cc1`, the growth inhibition is 45% in test [1] and 90% (active) in test [4]. In addition, the values for the inhibition in test [2] and in test [3] were 27% and -4%, respectively. Also, the outcome in test [5], in test [6], in test [7] and in test [8] was inactive.

`c1cc(CNCCc2ccncc2)cc(-c2ccc(-c3nc4ccccc4[nH]3)s2)c1`: the growth inhibition in test [1] was 97% (active); in test [4] it was 101% (active). Also, the inhibition was 1% in test [2] and -3% in test [3]. Further, the result in test [5], in test [6], in test [7] and in test [8] was inactive.

Regarding `O=C(Nc1ccc(C(F)(F)F)cc1)NC1CCN(CCCCCNC(=O)[C@@H]2C[C@H]2c2ccc(Cl)c(Cl)c2)CC1`, the growth inhibition in test [1] is 45%; in test [4], 101% (active). The inhibition in test [2] is 41%; in test [3] it was -7%. In addition, the result in test [5], in test [6], in test [7] and in test [8] was inactive.

With `CC1(C)N=C(N)N=C(N)N1O`, the growth inhibition in test [1] is 1%; in test [4], 93% (active). Also, the inhibition is 7% in test [2] and -5% in test [3]. The outcome in test [5], in test [6], in test [7] and in test [8] was inactive.

With `O=C(Nc1ccc(-c2nc3ccccc3[nH]2)cc1)C1CCCN(C2CCC2)C1` (stereo not given), the growth inhibition in test [1] was 5%; in test [4] it was 90% (active). Further, the inhibition in test [2] was -1%; in test [3], 4%. In addition, the result in test [5], in test [6], in test [7] and in test [8] was inactive.

Turning to `O=C(Nc1ccc(F)c(C(F)(F)F)c1)N[C@H]1CCN(CCCCCNC(=O)[C@@H]2C[C@H]2c2ccc(Cl)c(Cl)c2)C1`, the figures for the growth inhibition in test [1] and in test [4] were 0% and 90% (active), respectively. In addition, the inhibition is 46% in test [2] and 7% in test [3]. Moreover, the result in test [5], in test [6], in test [7] and in test [8] was inactive.

Take `Cc1c(O)cccc1Nc1ccnc2ccc(C(F)(F)F)cc12`: the growth inhibition in test [1] was 51% (active); in test [4], 96% (active). Besides, the inhibition in test [2] is -15%; in test [3], -2%. Moreover, the result in test [5], in test [6], in test [7] and in test [8] was inactive.

(Values after PubChem BioAssay.)
